{"source": "PubChem BioAssay (NCI)", "note": "Compounds without any hit were thinned out: in the full panel of roughly 83,000, 20% have a hit.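 For each line, cells grew in 96-well plates with the test compound present at a single concentration for 48 hours.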 Unmarked numbers belong to inactive results. Calls of active or inactive are those of the source. Rule for the calls: active = growth percent below 10; inactive = the rest.", "data": [{"test_system": "HL-60(TB) leukemia", "assay": "NCI-60 one-dose screen, 48 h (100 = growth as untreated, 0 = no growth, -100 = all killed)", "settings": "10 µM unless noted", "values": [{"molecule": "COc1cc(/C=C/C(=O)/C=C/c2cc(OC)c3c(c2)OCO3)cc2c1OCO2", "growth": "68.6%"}, {"molecule": "CC1=CC2c3oc(-c4ccccc4)c(C(=O)c4ccccc4)c3CNC2C=C1", "note": "(configuration not stated)", "growth": "84.3%"}, {"molecule": "O=C1NC(=O)C(c2cnc3ccccn23)=C1c1cn2c3c(cc(F)cc13)CN(C(=O)N1CCCCC1)CC2", "growth": "48.1%"}, {"molecule": "O=C1c2c[n+](Cc3ccccc3)ccc2-c2nc3ccccc3c3ccnc1c23", "growth": "-29.6% (active)"}, {"molecule": "Nc1ccc(CC(=O)O)c(N)c1", "growth": "102%"}, {"molecule": "CC1(C)N=C(N)N=C(N)N1c1cccc(Br)c1", "growth": "33.9%"}, {"molecule": "N#CCC1CCCC1", "growth": "102%"}, {"molecule": "Nc1ncc(-c2ccc3ncnc(N4CCc5ccc(Cl)cc54)c3c2)cn1", "growth": "-51.1% (active)"}, {"molecule": "O=C(Nc1nc(-c2ccccc2Cl)cs1)c1cc(-c2ccc(Br)cc2)nc2ccccc12", "growth": "37.2%"}, {"molecule": "Cc1cc2cc3cc(C)c(N(C)C)cc3[n+](C)c2cc1N(C)C", "growth": "47%"}, {"molecule": "Fc1ccccc1CSc1ncnc2nc[nH]c12", "growth": "90.4%"}, {"molecule": "Cc1c2ncccc2nc2[nH]c3ccc(OCCN(C)C)cc3c12", "growth": "15.9%"}, {"molecule": "COc1cc2ncnc(Nc3ccc(S(=O)(=O)Nc4cc(C)on4)cc3)c2cc1OCCCN1CCN(c2ccc(F)cc2)CC1", "growth": "112%"}, {"molecule": "CC1(C)CC(=O)C2=C(C1)N(c1ccc(OC(F)(F)F)cc1)C(N)=C(C#N)C2c1ccc(Br)cc1F", "note": "(configuration not stated)", "growth": "78.5%"}, {"molecule": "CCN1C(=O)N(CC)C2C1NN=c1s/c(=C\\c3ccccc3Br)c(=O)n12", "note": "(configuration not stated)", "growth": "-40.7% (active)"}, {"molecule": "Nc1ccccc1C#Cc1ccccc1C#Cc1ccc(OCCCCCCOc2ccc(C#Cc3ccccc3C#Cc3ccccc3N)cc2)cc1", "growth": "110%"}, {"molecule": "Oc1cc(Cl)ccc1Cc1ccc(Cl)cc1O", "growth": "41.4%"}, {"molecule": "CN(Cc1ccccc1)c1nc(Cl)c(C2CC(c3ccc4c(c3)OCO4)=NN2c2cc(Cl)cc(Cl)c2)s1", "note": "(configuration not stated)", "growth": "105%"}, {"molecule": "C[C@H]1[C@H](C)CC[C@]2(CO)CC[C@]3(C)C(=CC[C@@H]4[C@@]5(C)Cc6c([nH]c7ccccc67)C(C)(C)[C@@H]5CC[C@]43C)[C@H]12", "growth": "81.7%"}, {"molecule": "CCOC(=O)c1nn(C2CCCCO2)c2ccc(NC(=O)CSc3nc4ccccc4c(=O)[nH]3)cc12", "note": "(configuration not stated)", "growth": "118%"}, {"molecule": "Cc1[nH]c(C(=O)Nc2ccccc2OC2CCNC2)c(Cl)c1Cl", "note": "(configuration not stated)", "growth": "90.6%"}, {"molecule": "C=C(C)[C@@H]1CC[C@]2(COCCC#N)CC[C@]3(C)[C@H](CC[C@@H]4[C@@](C)(CCCNCCC#N)[C@H](C(=C)C)CC[C@]43C)[C@@H]12", "growth": "-16.2% [100 µM] (active)"}, {"molecule": "C=C[C@]1(C)C=C2CC[C@@H]3C(C)(C)C(=O)CC[C@@]3(C)[C@@H]2CC1", "growth": "101%"}, {"molecule": "N#Cc1c(-c2ccc(Cl)cc2)nc(N/N=C/c2cccc(Br)c2)nc1N1CCOCC1", "growth": "40.6%"}, {"molecule": "COc1ccc2c(c1)C(C)Cc1c(ncnc1-n1cnc3ccccc31)N2C", "note": "(configuration not stated)", "growth": "-5.85% (active)"}, {"molecule": "C=C1CC2(OC1=O)C(=O)N(CCCCCCCN1C(=O)C3(CC(=C)C(=O)O3)c3ccccc31)c1ccccc12", "note": "(configuration not stated)", "growth": "11.7%"}, {"molecule": "Cc1cccc2c(=O)c3c(sc12)c(N1CCNCC1)nc1ccccc13", "growth": "52.9%"}, {"molecule": "COc1cc(-c2nn(-c3ccccc3)cc2-c2ccnc(NCCNS(=O)(=O)c3ccc(Cl)cc3)n2)ccc1Cl", "growth": "-35.9% (active)"}, {"molecule": "O=C(c1nc2ccccc2[nH]1)C1C(c2ccc(Br)cc2)C2CC3CCCC[C@H]3N2[C@@]12C(=O)Nc1cc(Cl)ccc12", "note": "(some centres not stated)", "growth": "12.4%"}, {"molecule": "COc1ccc2c(c1)C(=O)c1c-2c(OCCN(C)C)nc2ccccc12", "growth": "25.4%"}, {"molecule": "Cc1nc2cc(Nc3nc(NCCO)nc(Nc4ccc(F)cc4)n3)ccc2n1Cc1ccccc1", "growth": "-26.8% (active)"}, {"molecule": "c1ccc(-c2cc3n4c(-c5ccccc5)nn(-c5ccccc5)c4cnc-3n2)cc1", "growth": "120%"}, {"molecule": "CCc1ccc(C2=NN(c3ccc(S(C)(=O)=O)cc3)C(=O)CC2)cc1", "growth": "6.73% (active)"}, {"molecule": "CS(=O)(=O)c1ccc(C(=O)Nc2ccc(Cl)c(-c3ccccn3)c2)c(Cl)c1", "growth": "14.2%"}, {"molecule": "COc1ccc2c(c1)N(CCO)C1=C(C(=O)OC1)C2c1cccc(Br)c1", "note": "(configuration not stated)", "growth": "-26.3% (active)"}, {"molecule": "Nc1ncc(-c2ccc3ncnc(Nc4cncc(Cl)c4)c3c2)cn1", "growth": "92.5%"}, {"molecule": "COc1ccc(C2OC(N)=C(O)C2=O)cc1OC", "note": "(configuration not stated)", "growth": "92.6%"}]}]}
